Measurements published in PubChem BioAssay (NCI).
About 79,000 compounds went through this panel and 15% of them were active in at least one assay; those are over-represented in the sample as a whole. Calls of active or inactive are those of the source. Cut-off read from the data, not from the text of the source: active = growth inhibition above about 70%; inactive = the rest.

Legend:
[1] = NCI Yeast Anticancer Drug Screen. Data for the rad50 strain (AID 155);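 note: 0% = growth of vehicle-only cultures of the same strain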; details: S. cerevisiae rad50 strain growth inhibition, hits give high values
How it was run: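 Vehicle-treated cultures provide the reference for the growth inhibition reported for compound-exposed, repair-deficient yeast.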

[2] = NCI Yeast Anticancer Drug Screen. Data for the mec2-1 strain (AID 157); details: S. cerevisiae mec2-1 strain, hits give high values
How it was run: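 Mutant yeast (mec2-1) grown with compound; growth inhibition relative to vehicle control reported.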

[3] = NCI Yeast Anticancer Drug Screen. Data for the sgs1 mgt1 strain (AID 161);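 note: 0% = growth of cultures given vehicle only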; details: S. cerevisiae sgs1 mgt1 strain, hits give high values
How it was run: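 Growth of a repair-deficient yeast mutant was monitored after compound treatment and expressed as inhibition relative to vehicle-treated cultures.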

[4] = NCI Yeast Anticancer Drug Screen. Data for the cln2 rad14 strain (AID 165);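 note: 0% = growth equal to vehicle treated cultures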; details: S. cerevisiae cln2 rad14 strain, hits give high values
How it was run: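 Readout is yeast growth inhibition versus vehicle-treated controls, using a strain with cln2 and rad14 alterations exposed to compound.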

[5] = NCI Yeast Anticancer Drug Screen. Data for the bub3 strain (AID 167); details: S. cerevisiae bub3 mutant strain, hits give high values
How it was run: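 Mutant yeast screening strain plus compound; vehicle-treated cultures serve as the 0% inhibition reference.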

[6] = NCI Yeast Anticancer Drug Screen. Data for the mlh1 rad18 strain (AID 175); details: S. cerevisiae mlh1 rad18 strain growth inhibition, hits give high values
How it was run: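 Genetically defined yeast (DNA repair-deficient) exposed to compounds; growth inhibition determined relative to vehicle.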

[7] = at 5.0 µM (retest, dose inferred, filed as 0.5)
[8] = at 50.0 µM (retest, dose inferred, filed as 5.0)

Measured: growth inhibition

CCOc1ccccc1C(=O)Oc1cccc(C)c1
inactive: [1]; [7] -7% | [1]; [8] -1% | [1]; at 50.0 µM 1.95% | [2]; [7] -8% | [2]; [8] -18% | [2]; at 50.0 µM -9.75% | [3]; [7] -2% | [3]; [8] 12% | [3]; at 50.0 µM 5.55% | [4]; [7] -21% | [4]; [8] 32% | [4]; at 50.0 µM -5.2% | [5]; [7] 6% | [5]; [8] -6% | [5]; at 50.0 µM 11.8% | [6]; [7] -19% | [6]; [8] 17% | [6]; at 50.0 µM 18.9%

Cc1ccc(S(=O)(=O)c2cc(O)c(O)c3ccc(Br)cc23)cc1
active: [1]; [8] 97% | [1]; at 50.0 µM 79.5% | [2]; [8] 98% | [2]; at 50.0 µM 98.5% | [3]; [8] 98% | [3]; at 50.0 µM 92.9% | [4]; [8] 97% | [4]; at 50.0 µM 95.4% | [5]; [8] 97% | [5]; at 50.0 µM 83.8% | [6]; [8] 97% | [6]; at 50.0 µM 97.9%
inactive: [1]; [7] 13% | [2]; [7] 9% | [3]; [7] 16% | [4]; [7] -1% | [5]; [7] -4% | [6]; [7] 9%

CC(C)(C)c1cc(C2c3cc4c(cc3OC(O)(CO)C2C(=O)O)OCO4)cc(C(C)(C)C)c1O (stereo unspecified) (tested in a mixture with another compound)
active: [4]; at 50.0 µM 72.1% | [6]; [8] 73%
inactive: [1]; [7] -23% | [1]; [8] 39% | [1]; at 50.0 µM 49.9% | [2]; [7] -6% | [2]; [8] 61% | [2]; at 50.0 µM 50.1% | [3]; [7] -20% | [3]; [8] 50% | [3]; at 50.0 µM 37% | [4]; [7] 5% | [4]; [8] 68% | [5]; [7] -10% | [5]; [8] 63% | [5]; at 50.0 µM 55% | [6]; [7] 11% | [6]; at 50.0 µM 52.6%

Cc1cc(N=NC(N)=S)c2ccccc2c1O
active: [1]; at 50.0 µM 76.2%
inactive: [1]; [7] 4% | [1]; [8] 22% | [2]; [7] -3% | [2]; [8] 1% | [2]; at 50.0 µM 24.9% | [3]; [7] -5% | [3]; [8] 16% | [3]; at 50.0 µM 6.7% | [4]; [7] -2% | [4]; [8] -23% | [4]; at 50.0 µM -22.1% | [5]; [7] 2% | [5]; [8] 15% | [5]; at 50.0 µM 37.2% | [6]; [7] -40% | [6]; [8] -1% | [6]; at 50.0 µM 53.8%

CCCCCCCC(=O)/C=C/c1ccc(C)cc1
inactive: [1]; [7] -161% | [1]; [8] -136% | [1]; at 50.0 µM 56.8% | [2]; [7] -54% | [2]; [8] -50% | [2]; at 50.0 µM 44.1% | [3]; [7] -69% | [3]; [8] -65% | [3]; at 50.0 µM 67.6% | [4]; [7] -62% | [4]; [8] -86% | [4]; at 50.0 µM 30.2% | [5]; [7] -61% | [5]; [8] -47% | [5]; at 50.0 µM 65.8% | [6]; [7] -128% | [6]; [8] -119% | [6]; at 50.0 µM 45%

O=C1SC(c2ccccc2)=S=C1c1ccccc1
inactive: [1]; [7] 18% | [1]; [8] 28% | [1]; at 50.0 µM 40% | [2]; [7] 24% | [2]; [8] 39% | [2]; at 50.0 µM 46.8% | [3]; [7] 21% | [3]; [8] 44% | [3]; at 50.0 µM 37.4% | [4]; [7] 13% | [4]; [8] 13% | [4]; at 50.0 µM 24.6% | [5]; [7] 20% | [5]; [8] 54% | [5]; at 50.0 µM 13.8% | [6]; [7] 33% | [6]; [8] 38% | [6]; at 50.0 µM -25.4%

CC(C)CCC(C)(C)c1cc(O)ccc1O
active: [1]; [8] 99% | [1]; at 50.0 µM 98.4% | [2]; [8] 99% | [2]; at 50.0 µM 99.5% | [3]; [8] 98% | [3]; at 50.0 µM 75.7% | [4]; [8] 92% | [4]; at 50.0 µM 87.5% | [5]; [7] 79% | [5]; [8] 98% | [5]; at 50.0 µM 98.8% | [6]; [8] 99% | [6]; at 50.0 µM 97.6%
inactive: [1]; [7] 35% | [2]; [7] 13% | [3]; [7] 16% | [4]; [7] 14% | [6]; [7] 35%

Nc1nc(=O)[nH]c([O-])c1N=O.Nc1nc(=O)[nH]c([O-])c1N=O.[Ag+].[Ag+]
active: [1]; at 50.0 µM 96.8% | [2]; at 50.0 µM 98.7% | [3]; at 50.0 µM 92.9% | [4]; at 50.0 µM 98.8% | [5]; [7] 76% | [5]; at 50.0 µM 99.2% | [6]; at 50.0 µM 96.9%
inactive: [1]; [7] 37% | [1]; [8] -25% | [2]; [7] 44% | [2]; [8] -8% | [3]; [7] 63% | [3]; [8] -28% | [4]; [7] 28% | [4]; [8] -17% | [5]; [8] -28% | [6]; [7] 36% | [6]; [8] -21%

C/C(=N\NC(=O)C[n+]1ccccc1)c1sc(-c2nc(C)c(/C(C)=N/NC(=O)C[n+]3ccccc3)s2)nc1C
active: [1]; [7] 95% | [1]; [8] 97% | [1]; at 50.0 µM 97.2% | [2]; [7] 97% | [2]; [8] 99% | [2]; at 50.0 µM 96.8% | [3]; [7] 98% | [3]; [8] 97% | [3]; at 50.0 µM 96.9% | [4]; [7] 92% | [4]; [8] 97% | [4]; at 50.0 µM 93% | [5]; [7] 95% | [5]; [8] 97% | [5]; at 50.0 µM 96.8% | [6]; [7] 93% | [6]; [8] 98% | [6]; at 50.0 µM 96.4%

Nc1ccc2nc(N)sc2c1
inactive: [1]; [7] -5% | [1]; [8] 8% | [1]; at 50.0 µM 20.1% | [2]; [7] -6% | [2]; [8] 2% | [2]; at 50.0 µM -3.75% | [3]; [7] 0% | [3]; [8] -47% | [3]; at 50.0 µM 18.5% | [4]; [7] 0% | [4]; [8] 2% | [4]; at 50.0 µM 42.9% | [5]; [7] -2% | [5]; at 50.0 µM -15.2% | [6]; [7] -4% | [6]; [8] 4% | [6]; at 50.0 µM -6.65%
active: [5]; [8] 90%

C/C(=N\NC(=S)NC(C)(C)C)c1ccccn1
inactive: [1]; [7] 20% | [2]; [7] 13% | [3]; [7] 32% | [4]; [7] 31% | [5]; [7] 18% | [6]; [7] 38%
active: [1]; [8] 99% | [1]; at 50.0 µM 77% | [2]; [8] 99% | [2]; at 50.0 µM 85% | [3]; [8] 99% | [3]; at 50.0 µM 90.5% | [4]; [8] 99% | [4]; at 50.0 µM 89.5% | [5]; [8] 99% | [5]; at 50.0 µM 90.2% | [6]; [8] 98% | [6]; at 50.0 µM 91.2%

O=C(O)/C=C/c1ccc(Cl)c(Cl)c1
inactive: [1]; [7] 9% | [2]; [7] -15% | [2]; [8] 55% | [2]; at 50.0 µM 64.3% | [3]; [7] 11% | [3]; [8] 59% | [3]; at 50.0 µM 55.1% | [4]; [7] 19% | [4]; [8] 45% | [4]; at 50.0 µM 63.5% | [5]; [7] -1% | [6]; [7] -17%
active: [1]; [8] 83% | [1]; at 50.0 µM 93.1% | [5]; [8] 77% | [5]; at 50.0 µM 86.8% | [6]; [8] 90% | [6]; at 50.0 µM 92.9%
